Shiga toxin inh: A qHTS for Small Molecule Inhibitors of Shiga Toxin; Vero cells, Shiga toxin protein synthesis inhibition reporter; AID 2315, 2010; 290,000 compounds, 9.2% hits; inhibition, % at 38.7 µM; in the data active means inhibition mostly above about 28%, no sharp cut-off; inactive means mostly below about 43%; further: 0% is about no effect
HCV inh: qHTS Assay for Inhibitors of Hepatitis C Virus (HCV); Potency, µM (series often up to 41.8 µM), inactives show at the top dose activity change, negative = inhibition, most hits filed as inhibitors; AID 651820, 2012; Huh7.5.1 HCVcc-Cre infection, luciferase reporter, 44 h; 340,000 compounds, 3.4% hits; further: potency means the concentration at half of the fitted maximal effect; on the % scale 0 is the no-effect control and ±100 the full control effect
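Antiviral activity was scored by luciferase reporter output from cells infected with HCVcc-Cre (~0.5 moi) in presence of compound, 44 h infection period, cells seeded 1,000/well 4 h prior.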
Cycloheximide cs: Cycloheximide Counterscreen for Small Molecule Inhibitors of Shiga Toxin; cell reporter, cycloheximide protein synthesis inhibition counterscreen; max response, %; 300,000 compounds, 12% hits; AID 2314, 2010; in the data active means max response mostly above about 13%, no sharp cut-off; inactive means mostly below about 14%; further: read at 38.3 µM for the half of the compounds with a filed dose; 0% is about no effect
HCMV antiviral: qHTS Assay for inhibitors of the human cytomegalovirus (HCMV) | HFF cells, HCMV-luciferase reporter, 72 h; stronger effect = lower value | activity change, negative = inhibition, % at 57.5 µM | 410,000 compounds, 4.5% hits; in the data active means activity change below about -60%; inconclusive means no clear call, values can overlap the other calls; inactive means above about -39%; further: on the % scale 0 is the no-effect control and ±100 the full control effect
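Cell-based, HFFs, 1000 cells/well, 16 h 37C; cpds in DMSO + HCMV-luc, MOI 1 PFU/cell; 72 h 37C; OneGlo luminescence after 5 min RT; norm. to buffer vs Salinomycin 10uM.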
Pf growth 96h: Primary qHTS for delayed death inhibitors of the malarial parasite plastid, 96 hour incubation; AID 504834, 2011; P. falciparum luciferase reporter growth, 96 h; Potency, µM (top dose mostly 28.7 µM), inactives show at the highest dose activity change, negative = inhibition, hits mostly inhibitors; 320,000 compounds, 6.9% hits; further: potency means the concentration at half of the fitted maximal effect; on the % scale 0 is the no-effect control and ±100 the full control effect
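Luminescence readout: decreased luciferase signal marks inhibited growth of reporter-expressing P. falciparum in infected red cells (2% hematocrit, 0.05% parasitemia final), exposed to compound two generations (96 h, 37 C, 5% CO2).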
Pf growth 48h: Primary qHTS for delayed death inhibitors of the malarial parasite plastid, 48 hour incubation | P. falciparum luciferase growth in erythrocytes, 48 h | Potency, µM (doses to about 28.7 µM), for the others: at the top dose activity change, negative = inhibition, usual class: inhibitors | 310,000 compounds, 5.9% hits; further: potency means the concentration at half of the fitted maximal effect; on the % scale 0 is the no-effect control and ±100 the full control effect
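Growth was read as firefly luciferase luminescence after a 48 h, 37 C, 5% CO2 exposure of compounds to reporter-bearing P. falciparum cultures (0.1% parasitemia, 2% hematocrit final) in Albumax-supplemented RPMI 1640.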
The depositor's hits bear a star; u = inconclusive; x = not tested or not shown; + = active, no number. A selection: hits, their analogues and other compounds. The true share with any hit is near 21%. Unless noted, the call rests on the fitted dose curve; in most records, active means well fitted inhibition curve with a large enough effect; inconclusive means small, poorly fitted or top-dose-only effect, or another doubt; inactive means no such curve, though single readings can be large or run the other way.

SMILES | Shiga toxin inh | HCV inh | Cycloheximide cs | HCMV antiviral | Pf growth 96h | Pf growth 48h
CCOc1ccc(NC(=O)CC2C(=O)NCCN2C(=O)Nc2ccccc2)cc1 (configuration not stated) | 7.8 | 20.9% | -2.2 | -22.9 | 14.7µM* | 4.9%
CC(=O)Nc1ccc(NC(=O)Cn2cc3c(n2)CCCCC3)cc1 | x | x | x | 8.9 | x | x
CCOC(=O)c1cnc(SCC(=O)Nc2cc(OC)cc(OC)c2)nc1N | -7.0 | u | -1.2 | -60.2* | x | 1.8%
CC1CCC(C(C)C)C(OCC[N+](C)(C)C)C1 (configuration not stated) | -8.8 | 12.1% | -2.8 | u | 14.8% | 3.7µM*
CCN(CC)CCN(C(=O)c1ccco1)c1nc2ccc(F)cc2s1 | x | x | x | 2.3 | x | x
CC(=O)NS(=O)(=O)c1ccc(NC(=O)c2ccc3c(c2)C(=O)N(CCC(C)C)C3=O)cc1 | 14.5 | 5.4% | -3.2 | -18.5 | -14.1% | -4.2%
O=C(COc1ccccc1)N/N=C/c1sc(=O)n(Cc2cccc(C(=O)O)c2)c1Cl | -5.6 | 3.3% | -1.8 | u | u | u
COc1ccc(C)cc1NC(=O)N1CCC(CN2CCOCC2)CC1 | x | x | x | 23.0 | x | x
N#Cc1c(-c2ccccc2)cc(-c2ccccc2)nc1SCC(=O)Nc1ccc(Cl)cc1 | x | x | x | 6.0 | x | x
Cc1cc2n(n1)C(c1ccc3c(c1)OCO3)Nc1ccccc1-2 (configuration not stated) | -1.7 | u | 10.9 | 47.1 | 27.2% | 42.5%
CC(C)CNC(=O)C1=CC(c2ccc3c(c2)OCO3)=NS(=O)(=O)N1C | x | x | x | -3.4 | x | x
COc1cccc(CN2CCC(C(=O)N3CCN(Cc4ccc5c(c4)OCO5)CC3)CC2)c1 | -25.3 | x | -3.9 | 4.0 | 4.7% | -14.2%
COc1ccc(-c2cc(C)nc(SCC(=O)c3cccc([N+](=O)[O-])c3)n2)cc1 | -16.9 | 15.8µM* | -2.8 | 1.1 | u | u
Fc1ccc(CSc2nnc(-c3cccnc3)o2)cc1 | 30.9 | 9.7% | 16.7* | 0.0 | 5.4% | 87.7%
CCOC(=O)Nc1nnc(/C=C/c2ccc(OC)cc2)s1 | 2.6 | 0.4% | 23.6* | u | 0.5% | 22.9%
OCCN1CCN(c2cc(C(F)(F)F)nc3ccccc23)CC1 | -4.0 | -6.1% | -2.5 | -12.2 | -2.6% | 11.7µM*
C(=N\Nc1nncc2ccccc12)/c1ccccn1 | 56.5* | 3.16µM* | 32.8* | -97.7* | u | 0.828µM*
C[C@H](NC(=O)c1nc[nH]c1C(=O)N[C@@H](CCCCNC(=O)OC(C)(C)C)C(=O)OC(C)(C)C)C(=O)OCc1ccccc1 | 2.6 | 18.0% | 10.1 | -29.5 | 17.4% | u
CCn1cc(/C=C/C(=O)Nc2ccc(C)cc2Br)cn1 | + | u | 28.7* | -35.1 | 127.2% | 150.2%
Cc1nc(NC(=O)c2ccccc2)sc1-c1csc(Nc2cccc(Cl)c2)n1 | 56.1 | x | 18.7 | x | 2.62µM* | 9.28µM*
CCOc1ccc(NC2SC(=O)N(Cc3ccccc3)C2=O)cc1 (configuration not stated) | x | x | x | 119.5 | x | x
Cn1cccc1C1C=C(c2ccc(C(C)(C)C)cc2)Nc2ncnn21 (configuration not stated) | x | u | x | -80.4* | x | x
CCOc1ccc(S(=O)(=O)NN=C(C)c2cccnc2)cc1 | x | 17.6% | x | 2.2 | x | x
Nc1cccc(Nc2nc(OC(C(F)(F)F)C(F)(F)F)nc(OC(C(F)(F)F)C(F)(F)F)n2)c1 | -16.7 | u | -2.4 | -107.2* | u | u
CSc1ccccc1OCc1cc(C(=O)N2CCNC(=O)C2)no1 | 31.2 | x | 13.0 | 4.1 | u | 5.2%
